# Hits are enriched below; roughly 12% of the tested compounds scored in any of these assays.
# SARS PLP yeast: SARS-CoV PLP inhibition in yeast; Potency, µM (top dose mostly 32.9 µM), inactives show at the top dose activity, positive = growth rescue, most hits filed as activators; 0.19% of 330,000 active; S. cerevisiae expressing SARS-CoV PLpro, growth rescue; calls by dose curve; also: 0% is about no effect; nearly all actives have a fitted effect of over 55% in size
# AmpC no deterg: inhibitors of E. coli AmpC beta-lactamase without detergent; P00811; AmpC nitrocefin hydrolysis, absorbance 480 nm, 0.0001% Triton; Potency, µM (doses to about 57.1 µM), inactives show at the top dose activity change, negative = inhibition, most hits filed as inhibitors; 0.52% of 330,000 active; AID 485341;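 also: plate controls were no compound for no effect and no enzyme for full effect; nearly all actives have a fitted effect of over 20% in size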
# Target sequence (P00811 whole entry, looked up): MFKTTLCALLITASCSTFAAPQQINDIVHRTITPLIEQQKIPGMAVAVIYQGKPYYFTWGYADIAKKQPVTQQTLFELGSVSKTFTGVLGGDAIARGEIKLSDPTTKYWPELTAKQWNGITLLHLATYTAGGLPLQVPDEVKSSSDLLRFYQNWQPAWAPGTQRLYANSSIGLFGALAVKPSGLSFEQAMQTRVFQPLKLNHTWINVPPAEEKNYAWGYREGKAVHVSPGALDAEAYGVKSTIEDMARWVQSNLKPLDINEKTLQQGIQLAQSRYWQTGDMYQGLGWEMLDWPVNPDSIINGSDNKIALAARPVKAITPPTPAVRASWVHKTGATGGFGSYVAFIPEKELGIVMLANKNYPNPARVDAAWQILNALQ
#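 AmpC (5.3 nM in the dispensed reagent) in 20 mM phosphate pH 7.0 with 0.01% (detergent screen) or 0.0001% Triton X-100 was preincubated with compounds for 15 min at room temperature. Nitrocefin was then added from an 800 uM solution, and hydrolysis was followed at 480 nm.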
# AmpC inh detg: AmpC beta-lactamase inhibition with detergent present; P00811; AmpC hydrolysis of nitrocefin, absorbance 480 nm, 0.01% Triton; Potency, µM (highest dose often 114 µM), for inactives: top-dose activity change, negative = inhibition, usual class: inhibitors; 0.041% of 370,000 active; AID 485294;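 also: 0% = no-compound wells and -100% = no-enzyme wells; nearly all actives have a fitted effect of over 25% in size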
#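 AmpC (5.3 nM in the dispensed reagent) in 20 mM phosphate pH 7.0 with 0.01% (detergent screen) or 0.0001% Triton X-100 was preincubated with compounds for 15 min at room temperature. Nitrocefin was then added from an 800 uM solution, and hydrolysis was followed at 480 nm.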
# Sm TGR block: blocks Schistosoma mansoni thioredoxin glutathione reductase; Q962Y6; purified TGR, DTNB reduction, TNB absorbance 405 nm; Potency, µM (highest dose often 114 µM), inactives show at the highest dose activity change, negative = inhibition, usual class: inhibitors; 3% of 360,000 active; also: % is scaled to controls: 0 for no effect and ±100 for the full control effect; nearly all actives have a fitted effect of over 60% in size
#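 First, TGR (20 nM dispensed) and NADPH were mixed with compound. Second, a 15 min room-temperature incubation followed. Third, further NADPH and then DTNB were added to start the reaction. Finally, TNB absorbance was monitored kinetically.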
# Pf growth 48h: inhibits P. falciparum growth in the first generation, 48 h. P. falciparum luciferase growth in erythrocytes, 48 h. Potency, µM (doses to about 28.7 µM), for the others: at the highest dose activity change, negative = inhibition, actives largely listed as inhibitors. 5.9% of 310,000 active. AID 504832; also: % is scaled to controls: 0 for no effect and ±100 for the full control effect
#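 Parasite viability was followed by luminescence of a genomically integrated firefly luciferase. Cultures held 0.1% parasitemia at 2% hematocrit (final), incubated under 5% CO2 at 37 C.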
# Pf growth 96h: P. falciparum growth inhibition at 96 hour, primary screen for plastid delayed-death inhibitors | 6.9% of 320,000 active | Potency, µM (highest dose often 28.7 µM), for inactives: at the highest dose activity change, negative = inhibition, hits mostly inhibitors | P. falciparum luciferase reporter growth, 96 h | AID 504834; also: % is scaled to controls: 0 for no effect and ±100 for the full control effect
#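 Two-generation exposure (96 h) targets delayed-death phenotype. Reporter parasites carrying integrated firefly luciferase, in red cells at 2% hematocrit and 0.05% parasitemia final, kept at 37 C, 5% CO2; luminescence loss indicates inhibition.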
# * marks the source's active call; other numbers are inactive results; ? = inconclusive; / = not tested or not shown; [ ] = dose if it differs, or a comment. Unless noted, calls follow the shape of the dose curve; as a rule, active = well fitted curve in the direction sought with a large enough effect; inconclusive = small, poorly fitted or top-dose-only effect, or another doubt; inactive = no such curve, though single readings can be large; an effect the other way counts as inactive or inconclusive. Potency is read from the fitted curve at half-maximal effect.
SMILES,SARS PLP yeast,AmpC no deterg,AmpC inh detg,Sm TGR block,Pf growth 48h,Pf growth 96h
Cc1oc(=O)c(NC(=O)c2ccccc2)cc1C(=O)c1ccccc1,-29%,-42%,-12%,22µM*,90%,35%
c1ccc2cc(CCO[C@H]3CCCCO3)ncc2c1,-1%,8%,/,/,/,/
O=C(NCCCCCCNC(=O)c1ccccc1O)c1ccccc1O,0%,-42%,-5%,-4%,8.3µM*,?
COc1cccc(CNC(=O)Cn2c(SCC(=O)Nc3ccc(C)c(C)c3)nc3ccccc32)c1,/,/,0%,0%,/,/
N#C/C(=C/c1ccc(Br)s1)C(=O)NCCc1c[nH]c2ccccc12,10%,-26%,-1%,-19%,24%,7%
CC(=O)N(C1=C(N)C(=O)c2ccccc2C1=O)C(C)C,-2%,-11%,3%,7.1µM*,13µM*,9.3µM*
Cc1cc(C)nc(-n2ncc3c2CC(c2ccccc2C)CC3=O)n1 (stereo unspecified),-15%,-8%,-13%,0%,?,5.2µM*
C=CCSc1nnc(Cc2cc(=O)[nH]c(=O)[nH]2)n1-c1cc(C)ccc1C,5%,0%,-11%,22µM*,?,21%
Cc1ccc(N2CC(c3nnc(Cc4ccc(Cl)cc4)o3)CC2=O)cc1 (stereo unspecified),/,/,1%,-4%,/,/
CCOc1ccc(OCCOCCN2CCc3ccccc3C2)cc1,4%,22%,-12%,-29%,31%,63%
CSc1nc(C)cc(OCCNS(=O)(=O)c2cc(C)ccc2C)n1,19%,-8%,2%,3%,-14%,?
COc1ccc(S(=O)(=O)NCC2CCC(C(=O)NCCCN3CCCC3=O)CC2)cc1 (stereo unspecified),12%,10%,-14%,-12%,9%,0%
CCN1C(=O)C2C(c3ccc(O)c(OC)c3)NC(C)(C(=O)OC)C2C1=O (stereo unspecified),1%,-4%,?,-8%,21%,57%
Cc1cc(C)cc(NC(=O)CCc2nc3ccccc3[nH]2)c1,-2%,-12%,-11%,-18%,5%,3.3µM*
COC(=O)CCCCCc1ccc(C(C)=O)s1,-6%,23%,?,-8%,12%,34%
N#Cc1c(N)nc2c(c1-c1ccncc1)CCCCC2,7%,-4%,-4%,5%,?,7.4µM*
COc1ccc(C)cc1NC(=O)c1ccc2c(c1)nnn2C1CCCC1,/,/,2%,-3%,/,/
Cc1nn(C(C)C(=O)NNC(=S)Nc2ccc(F)cc2)c(C)c1[N+](=O)[O-] (stereo unspecified),0%,-24%,-13%,-1%,/,16%
Cc1ccc(NC(=O)COc2ccc(N(C)S(=O)(=O)c3ccc(F)cc3)cc2)cc1,3%,-28%,-11%,-10%,?,10µM*
O=C(O)c1ccccc1NC(=O)c1cc(-c2ccccc2)nc2ccccc12,-6%,-41%,2%,-6%,4%,-19%
NC(=O)c1nsc(C(=O)N(c2cccc(F)c2)C(C(=O)NCC2CCCO2)c2c[nH]c3ccccc23)c1N (stereo unspecified),-3%,114%,0%,18µM*,?,-15%
O=C(CSc1nc2c([nH]c3ccccc32)c(=O)n1-c1ccc(F)cc1)NCc1ccco1,16%,22µM*,7%,-5%,?,?
COc1ccc(/C(N)=N/OC(=O)c2ccc3c(c2)OCO3)cc1,-95%,-21%,?,?,?,9%
CCCNC(=O)c1nc2ncc(Br)cn2n1,-4%,-7%,?,0%,26%,13µM*
COc1ccc(-c2cc(C(=O)Nc3c(C)n(C)n(-c4ccccc4)c3=O)c3ccccc3n2)c(OC)c1,24%,47%,-1%,-8%,12µM*,15µM*
O=C(CN1C(=O)c2ccccc2S1(=O)=O)c1ccc2c(c1)OCCO2,0%,-3%,-1%,19%,?,-19%

# Source: PubChem BioAssay
